Test results: PubChem BioAssay (Tox21)
Results filed as inconclusive are left out. The source made the active and inactive calls. Unless noted, calls follow the shape of the dose curve; as a rule, active = well fitted curve in the direction sought with a large enough effect in the repeat runs; inconclusive = weak or mixed curves; inactive = no such curve, though single readings can be large; an effect the other way counts as inactive or inconclusive.

Tests used:
[1] = qHTS assay to identify small molecule agonists of the hypoxia (HIF-1) signaling pathway - cell viability counter screen (AID 1224844; calls by dose curve; also: nearly all actives have a fitted effect of over 50% in size)
Procedure, shortened: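 Tox21 10K compounds were added to HRE-bla ME-180 cells (0.5% dialyzed FBS) and incubated 17 hrs at 37C; ATP-based CellTiter-Glo luminescence then reported cell viability in the same wells.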

[2] = qHTS assay to identify small molecule agonists of H2AX (AID 1224845; active = well fitted activation curve with a large enough effect in the signal ratio in the repeat runs, not every such curve was filed as active; the % refers to the signal ratio)
Procedure, shortened: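 Wild-type CHO-K1 cells plated overnight, then exposed 3 hr at 37C to compounds at 15 concentrations (0.76% DMSO). Lysed, then HTRF anti-pH2AX(S139)-cryptate/anti-H2AX-d2 detection after 24 hr at room temperature; emissions 665 and 620 nm.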

[3] = qHTS assay to identify small molecule agonists of the hypoxia (HIF-1) signaling pathway (AID 1224846; active = well fitted activation curve with a large enough effect in the signal ratio in the repeat runs, not every such curve was filed as active; the % refers to the signal ratio)
Procedure, shortened: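 Steps: seed ME-180 HRE-bla cells (2,000/well, 0.5% dialyzed FBS); incubate 5 hrs at 37C; pin-transfer compounds or DMSO; incubate 17 hrs; add LiveBLAzer B/G substrate CCF4-AM; measure reporter activation by FRET.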

[4] = qHTS assay to identify small molecule agonists of H2AX - cell viability counter screen (AID 1224847; calls by dose curve; also: nearly all actives have a fitted effect of over 30% in size; also: potency is read from the fitted curve at half-maximal effect; as to activity change, negative = cytotoxicity: top concentration of the series differs between compounds)
Procedure, shortened: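 Cells plated first: CHO-K1, 1000 per well in 10% FBS medium, incubated overnight at 37C. Then 15-point compound titration added (final DMSO 0.76%) for 3 hr. Finally CellTiter-Glo added and luminescence read.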

[5] = qHTS RealTime-Glo MT Cell Viability Assay in HepG2 cells - 24 hour (AID 1224867); also: nearly all actives have a fitted effect of over 50% in size
Procedure, shortened: (§1)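 HepG2 suspension premixed with RealTime-Glo reagents is plated at 600 cells per well and left 5 h at 37 C/5% CO2. Compounds in DMSO then go in, and bioluminescence reflecting viable cell number is recorded over 40 h.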

[6] = qHTS RealTime-Glo MT Cell Viability Assay in HEK293 cells - 32 hour (AID 1224868); also: nearly all actives have a fitted effect of over 50% in size; also: potency is read from the fitted curve at half-maximal effect; as to activity change, negative = cytotoxic: top concentration of the series differs between compounds
Procedure, shortened: (§2)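 Reads taken at 0, 8, 16, 24, 32 and 40 h from the same wells. HEK293 cells (600/well) carried RealTime-Glo reagents from seeding, with compound added after a 5 h settle at 37 C.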

[7] = A CellTox Green Cytotoxicity Assay to monitor cytotoxicity in HEK293 cells - 0 hour (AID 1224869); also: nearly all actives have a fitted effect of over 50% in size
Procedure, shortened: (§3)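 Cytotoxicity was tracked continuously in HEK293 cells by a DNA-binding dye excluded from viable cells. Compounds were transferred in DMSO 5 h after seeding; fluorescence was recorded at intervals up to 40 h.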

[8] = qHTS RealTime-Glo MT Cell Viability Assay in HepG2 cells - 40 hour (AID 1224870); also: nearly all actives have a fitted effect of over 50% in size
Procedure, shortened: (§4)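 HepG2 cells mixed with RealTime-Glo MT reagents (NanoLuc plus cell-permeant prosubstrate) were seeded at 600 cells/well, incubated 5 h at 37 C/5% CO2, then pinned with compounds in DMSO; nonlytic luminescence tracked viability during 40 h treatment.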

[9] = A CellTox Green Cytotoxicity Assay to monitor cytotoxicity in HEK293 cells - 40 hour (AID 1224871); also: nearly all actives have a fitted effect of over 45% in size; also: potency is read from the fitted curve at half-maximal effect
Procedure, shortened: as §3

[10] = qHTS RealTime-Glo MT Cell Viability Assay in HEK293 cells - 16 hour (AID 1224872); also: nearly all actives have a fitted effect of over 50% in size; also: potency is read from the fitted curve at half-maximal effect; as to activity change, negative = cytotoxicity: top concentration of the series differs between compounds
Procedure, shortened: as §2

[11] = qHTS RealTime-Glo MT Cell Viability Assay in HepG2 cells - 8 hour (AID 1224873); also: nearly all actives have a fitted effect of over 55% in size
Procedure, shortened: as §4

[12] = qHTS RealTime-Glo MT Cell Viability Assay in HEK293 cells - 40 hour (AID 1224874); settings: RealTime-Glo luminescence; max response: hits give low values; also: nearly all actives have a fitted effect of over 50% in size; also: potency is read from the fitted curve at half-maximal effect
Procedure, shortened: (§5)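 Nonlytic bioluminescent viability monitoring. HEK293 at 600 cells/well with reagent; 5 h settle; compound transfer by pintool; plates held at 37 C and read at set time points.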

[13] = A CellTox Green Cytotoxicity Assay to monitor cytotoxicity in HepG2 cells - 16 hour (AID 1224876); also: nearly all actives have a fitted effect of over 45% in size
Procedure, shortened: (§6)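 Real-time, homogeneous cytotoxicity readout: dead-cell DNA staining by CellTox Green in HepG2 monolayers, fluorescence measured at timed intervals up to 40 h of continuous compound exposure.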

[14] = qHTS RealTime-Glo MT Cell Viability Assay in HepG2 cells - 32 hour (AID 1224877); also: nearly all actives have a fitted effect of over 55% in size
Procedure, shortened: as §1

[15] = A CellTox Green Cytotoxicity Assay to monitor cytotoxicity in HepG2 cells - 24 hour (AID 1224878); also: nearly all actives have a fitted effect of over 45% in size
Procedure, shortened: as §6

[16] = A CellTox Green Cytotoxicity Assay to monitor cytotoxicity in HepG2 cells - 40 hour (AID 1224879); also: nearly all actives have a fitted effect of over 40% in size
Procedure, shortened: as §6

[17] = qHTS RealTime-Glo MT Cell Viability Assay in HEK293 cells - 0 hour (AID 1224880); also: top concentration of the series differs between compounds; nearly all actives have a fitted effect of over 45% in size
Procedure, shortened: as §5

[18] = A CellTox Green Cytotoxicity Assay to monitor cytotoxicity in HEK293 cells - 24 hour (AID 1224875)
Procedure, shortened: as §3
% is scaled to controls: 0 for no effect and ±100 for the full control effect.

CC(C)(C)CC(C)(C)c1ccc(Nc2ccc(C(C)(C)CC(C)(C)C)cc2)cc1
inactive: activity change, negative = cytotoxicity [1] 0.53% [at 6.97 µM] | activation (H2AX phosphorylation) [2] 0.788% [at 14 µM] | activation [3] 3.2% [at 7.01 µM] | activity change, negative = cytotoxicity [4] 0.45% [at 14 µM] | activity change, negative = cytotoxicity [5] 0.0274% [at 6.97 µM] | activity change, negative = cytotoxic [6] 9.22% [at 6.97 µM] | cytotoxicity [7] 3.78% [at 6.97 µM] | activity change, negative = cytotoxic [8] -1.04% [at 6.97 µM] | cytotoxicity increase [9] 0.599% [at 6.97 µM] | activity change, negative = cytotoxicity [10] -0.589% [at 6.97 µM] | viability change, negative = cytotoxic [11] 4.91% [at 6.97 µM] | max response [12] 9% | cytotoxicity increase [13] -0.431% [at 6.97 µM] | activity change, negative = cytotoxic [14] 0.186% [at 6.97 µM] | cytotoxicity [15] 4.45% [at 6.97 µM] | cytotoxicity increase [16] 2.12% [at 6.97 µM] | activity change, negative = cytotoxicity [17] -8.12% [at 6.97 µM]

C[C@@H](O)[C@H](N)C(=O)O
inactive: activity change, negative = cytotoxicity [1] -2.15% [at 15.8 µM] | activation (H2AX phosphorylation) [2] 0.0265% [at 31.6 µM] | activation [3] -0.487% [at 15.8 µM] | activity change, negative = cytotoxicity [4] -4.33% [at 31.6 µM] | activity change, negative = cytotoxicity [5] 0.0975% [at 15.8 µM] | activity change, negative = cytotoxic [6] 0.135% [at 15.8 µM] | cytotoxicity [7] -4.33% [at 15.8 µM] | cytotoxicity increase [9] -7.08% [at 15.8 µM] | activity change, negative = cytotoxicity [10] -1.06% [at 15.8 µM] | viability change, negative = cytotoxic [11] 1.46% [at 15.8 µM] | max response [12] -1.76% | activity change [18] -4.79% [at 15.8 µM, hits give high values] | cytotoxicity increase [13] 6.33% [at 15.8 µM] | activity change, negative = cytotoxic [14] -3.46% [at 15.8 µM] | cytotoxicity [15] 5.91% [at 15.8 µM] | cytotoxicity increase [16] 7.81% [at 15.8 µM] | activity change, negative = cytotoxicity [17] -2.75% [at 15.8 µM]

CC(C(=O)O)c1ccc2c(c1)[nH]c1ccc(Cl)cc12 (stereo not drawn)
inactive: Potency [1] | Potency [2] | Potency [3] | Potency [4] | Potency [5] | Potency [6] | Potency [7] | Potency [8] | Potency [9] | Potency [10] | max response [12] 1.73% | Potency [18] | Potency [13] | Potency [14] | Potency [15] | Potency [16]

CCC(CC)(CC(=O)Nc1cccc(/C=C/c2nc(C3CCC3)cs2)c1)C(=O)O
inactive: Potency [1] | Potency [2] | Potency [3] | Potency [4] | Potency [5] | Potency [6] | Potency [7] | Potency [8] | Potency [9] | Potency [10] | Potency [11] | max response [12] -19.8% | Potency [18] | Potency [13] | Potency [14] | Potency [15] | Potency [16]

CC[C@H](C)COC(=O)/C=C/c1ccc(N=Cc2ccc(OC)cc2)cc1
inactive: Potency [1] | Potency [2] | Potency [3] | Potency [5] | Potency [7] | Potency [8] | Potency [11] | Potency [13] | Potency [14]
active: Potency [4] 89.7 µM | Potency [6] 21.8 µM | Potency [9] 48.9 µM | Potency [10] 21.8 µM | Potency [12] 21.8 µM

C=C(C)c1cccc(C(=C)C)c1
inactive: Potency [1] | Potency [2] | Potency [3] | Potency [4] | Potency [5] | Potency [6] | Potency [7] | Potency [8] | Potency [9] | Potency [10] | Potency [11] | max response [12] -0.359% | Potency [18] | Potency [13] | Potency [14] | Potency [15] | Potency [16] | Potency [17]

C=CCn1c(=O)n(CC=C)c(=O)n(CC=C)c1=O
inactive: Potency [1] | Potency [2] | Potency [3] | Potency [4] | Potency [5] | Potency [6] | Potency [7] | Potency [8] | Potency [9] | Potency [10] | Potency [11] | max response [12] -5.88% | Potency [18] | Potency [14] | Potency [15] | Potency [16] | Potency [17]

CCCC(=O)OC(C)(C)Cc1ccccc1
inactive: Potency [1] | Potency [2] | Potency [3] | Potency [4] | Potency [6] | Potency [7] | Potency [8] | Potency [10] | Potency [11] | max response [12] -22.8% | Potency [18] | Potency [14] | Potency [17]
active: Potency [9] 24.5 µM

C#Cc1ccc(-c2ccccc2F)cc1
inactive: Potency [1] | Potency [2] | Potency [3] | Potency [4] | Potency [5] | Potency [6] | Potency [7] | Potency [8] | Potency [9] | Potency [10] | max response [12] 5.33% | Potency [18] | Potency [13] | Potency [14] | Potency [15] | Potency [17]

Cc1c(C)c2c(c(C)c1O)CC[C@@](C)(CCC[C@H](C)CCC[C@H](C)CCCC(C)C)O2
inactive: Potency [1] | Potency [2] | Potency [3] | Potency [4] | Potency [5] | Potency [6] | Potency [7] | Potency [8] | Potency [9] | Potency [10] | Potency [11] | max response [12] -14.1% | Potency [18] | Potency [13] | Potency [14] | Potency [15] | Potency [16] | Potency [17]

CC1(C)CC(O)CC(C)(C)N1
inactive: Potency [1] | Potency [2] | Potency [3] | Potency [4] | Potency [5] | Potency [6] | Potency [7] | Potency [9] | Potency [10] | Potency [11] | max response [12] -4.64% | Potency [18] | Potency [13] | Potency [14] | Potency [15] | Potency [16] | Potency [17]

COc1ccc(-c2coc3cc(O)ccc3c2=O)cc1
inactive: Potency [1] | Potency [2] | Potency [3] | Potency [4] | Potency [5] | Potency [6] | Potency [7] | Potency [9] | Potency [10] | Potency [11] | max response [12] -10.2% | Potency [18] | Potency [13] | Potency [14] | Potency [15] | Potency [16] | Potency [17]
